Assay results: PubChem BioAssay AID651791 (National Center for Advancing Translational Sciences (NCATS), 2012)
Results filed as inconclusive are left out. Active and inactive are the calls of the source. Calls follow the shape of the dose curve; as a rule, active = well fitted inhibition curve with a large enough effect; inconclusive = small, poorly fitted or top-dose-only effect; inactive = no such curve, though single readings can be large or run the other way.

experiment: InCell qHTS Assay for Inhibitors of the mTORC1 Signaling Pathway in MEF (Tsc2-/-, p53-/-) Cells: Hit Validation; details: phospho-rpS6 immunofluorescence, 24 h; activity change, negative = inhibition: at 38.3 µM (top of the series); also: nearly all actives have a fitted effect of over 75% in size
Text: The mammalian target of rapamycin (mTOR) is an intracellular serine/threonine kinase Aberrant regulation of mTOR signaling plays a causative role in a number of human diseases, including cancer, benign tumors such as lymphangioleiomyomatosis (LAM) and Tuberous Sclerosis Complex (TSC), and metabolic diseases such as diabetes and obesity. This project aims to identify inhibitors of ribosomal protein S6 (rpS6) phosphorylation. The phosphorylation of rpS6 is a key event downstream of mTOR activation. The assay uses a phospho-specific antibody of phospho-rpS6 to detect inhibitors of mTOR activation. Mutations in the Tsc1 and Tsc2 genes are the underlying genetic lesions responsible for TSC, causing constitutive activation of the mTORC1 pathway and leading to profound effects on cell metabolism. Aberrant metabolism in cancer has recently received significant attention as a target to develop therapeutic agents in the treatment of cancer.1 As Tsc2-/- cells have lost the ability to respond to energy and growth factor deprivation, these cells are unable to properly down regulate cellular biosynthetic processes in response to metabolic stress, and are thus extremely sensitive to glucose deprivation-induced death.2 A central goal of this project is to explore the unique cell survival and metabolic properties of cells with Tsc1 or Tsc2 by screening for compounds that selectively target the Tsc2-/- MEFs by screening both Tsc2-/- and WT MEF cell lines. We hope to better understand these aspects of TSC physiology in order to exploit them for therapeutic benefit. NIH Molecular Libraries Probe Production Centers Network [MLPCN] NIH Chemical Genomics Center [NCGC] MLPCN Grant: NS059428 Assay Submitter (PI): Blenis, John; Harvard University
For quantitative high throughput analysis of mTORC1 signaling, we developed a cell-based assay for immuno-fluorescence based detection of rpS6 phosphorylation on the Acumen Explorer that will be used a platform for the primary small molecule screen. Mouse embryonic fibroblasts (MEFs) are cultured in 1536-well plates using DMEM + 10% FBS. Twenty-four hrs after plating, test compounds (solubilized in DMSO) are delivered and incubated with the cells for 24 hrs at 37 degree Celsius. Following the incubation, media with compound is aspirated and the cells are fixed in 4% paraformaldehyde (PFA) containing PBS + 0.2% TX-100. Next, PFA is aspirated, cells are washed two times with PBS plus 0.2% TX-100 and the cells are blocked for 1 hr at room temperature (blocking buffer: LiCOR Blocking Buffer plus 0.2% TX-100). This is followed by aspiration and staining with Alexa-488 conjugated-phospho-rpS6 Ser235/236 antibody for 2 hours at room temperature (Cell Signaling Technology # 4803, 1:50 dilution in blocking buffer). Cells are washed two times with PBS plus 0.2% TX-100, and stained with 10 uM propidium iodide (PI) for 20-25 minutes for cell number measurement (1:500 dilution of Hoescht staining is also added for IN Cell imaging). The plates are scanned on the Acumen Explorer laser scanning instrument (TTP Labtech) using the 488nm laser for simultaneous excitation of the Alexa-488 and PI. The fluorescence emission from the Alexa-488 conjugated rpS6 phospho-235/236 antibody staining is selected using a […] band pass filter. Fluorescence emission from the PI stain is selected using a 575-640 nm band pass filter. The normalized phospho-S6 staining is calculated as the ratio of the integrated Alexa 488 intensity divided by the integrated PI intensity for the single concentration rapamycin control (7.5 nM) and DMSO columns. […] Inhibition of the pathway is defined based on the normalized phospho-S6 intensity in rapamycin treated cells. […]
Potency is read from the fitted curve at half-maximal effect.

Structure (SMILES)	activity change, negative = inhibition [%]	Potency
Cc1ccc(S(=O)(=O)c2nnn3c2nc(NCc2cccs2)c2sccc23)cc1	-100	–
Cc1ccc(Nc2nc(C(N)=O)c(NC(=O)c3ccccc3Br)s2)cc1	-17.8	–
CCS(=O)(=O)c1oc(-c2ccc(F)cc2)nc1S(=O)(=O)c1ccccc1	–	0.736 µM (active)
COc1cc(OC)cc(C(=O)NCc2ccc3c(c2)CCN3C(=O)c2ccccc2)c1	-100	–
CC(C)c1ccc(C2Sc3ccccc3NC3=C2C(=O)c2ccccc23)cc1 (stereo not given)	-100	–
Oc1ccc(NCc2ccc(OCc3ccccc3Cl)cc2)cc1	-100	–
O=S(=O)(NCc1nc2cccnc2n1Cc1ccccc1Cl)c1ccc(F)c(Cl)c1	-100	–
Cc1ccc(NC(=O)Nc2cccs2)c(C)c1	-100	–
CCc1ccc(S(=O)(=O)N(C(=O)c2ccncc2)c2ccc3oc(C)c(C(=O)OC)c3c2)cc1	-100	–
CCOC(=O)c1c(NC(=O)COc2ccc(OC)cc2)sc(C(=O)N(CC)CC)c1C	-100	–
CC(C)c1nnc(NC(=O)c2nc(S(=O)(=O)Cc3ccccc3)ncc2Cl)s1	–	3.29 µM (active)
CCOc1cc(CNCCSc2nnnn2C)cc(Cl)c1OCc1ccc(Cl)cc1	-100	–
CCc1nnc(NC(=O)c2nc(S(=O)(=O)Cc3cccc(C)c3)ncc2Cl)s1	–	4.14 µM (active)
CCOc1ccc(CCNC(=O)CCc2c(C)nc3cc(-c4ccccc4OC)nn3c2C)cc1	-100	–
COc1ccc(S(=O)(=O)N(C(=O)c2ccncc2)c2ccc3oc(C)c(C(C)=O)c3c2)cc1	-100	–
Nc1nnc(SCC(=O)Nc2cccc(F)c2)s1	-100	–
CCOC(=O)c1cnc2ccc(OC)cc2c1NCCc1ccccc1	-100	–
Cc1ccc(C)c(N2CCN(CCCNC(=O)c3nnc(Cc4ccc(F)cc4Cl)o3)CC2)c1	1.72	–
CCC1=Nc2cc(C(=O)NC3CCCC3)ccc2Sc2ccc(Br)cc21	-100	–
CCOc1ccc(S(=O)(=O)Nc2ccc(OC)c(Cl)c2)c2cccnc12	-100	–

Structure (SMILES)	activity change, negative = inhibition [%]	Potency
O=C(/C=C/c1ccco1)Nc1ccc(Cl)c(-c2nc3cc(Cl)ccc3o2)c1	-100	–
COc1cc(NC(=O)Cn2nc(C(F)(F)F)c3c2CCCC3)c(OC)cc1Cl	-100	–
O=C(Nc1ccc(-c2cc(C(F)(F)F)nn2-c2ccccc2)cc1)c1cccc(F)c1	-100	–
Cc1ccc(-c2nnc(Nc3cccc(Cl)c3)c3ccccc23)cc1S(=O)(=O)N1CCN(C)CC1	-100	–
CCC(C)n1c(SCc2c(F)cccc2Cl)nc2ccsc2c1=O (stereo not given)	-100	–
CCCCOCc1cc(CN2CCN(c3cccc(Cl)c3)CC2)c(O)c2ncccc12	-100	–
Cc1ccc(-c2nnc(C3CCN(S(=O)(=O)c4ccc(C)c(C)c4)CC3)o2)cc1	-100	–
CCCCOc1cccc(C(=O)N(Cc2cccs2)c2ccc(OC)cc2)c1	-3.36	–
CCc1ccc(S(=O)(=O)N(C(=O)Oc2ccccc2)c2ccc3oc(C)c(C(=O)OC)c3c2)cc1	-12.1	–
Nc1c(C(=O)NCc2ccccc2)nnn1Cc1cccc(Br)c1	-100	–
Cc1ccccc1CS(=O)(=O)c1ncc(Cl)c(C(=O)Nc2nnc(C(C)C)s2)n1	–	18.5 µM (active)
CN1CCN(C(CNC(=O)C(=O)Nc2cccc(Cl)c2)c2ccc3c(c2)OCO3)CC1 (stereo not given)	-100	–
CCOC(=O)c1[nH]c2ccccc2c1NC(=O)c1ccccc1OCC	-100	–
CCN(CC)CC(C)CNC(=O)c1cc(-c2ccc(Br)s2)nc2ccccc12 (stereo not given)	-14.3	–
CCN(CC)Cc1c(NC(=O)c2ccc(OC)cc2)sc2c1CCCC2	1.72	–
Cn1ccc2c(OCC(=O)Nc3ccc(OC(F)(F)F)cc3)cccc2c1=O	-100	–
Cc1cc(C)c(NC(=O)c2sc3nc(C)cc(C)c3c2NC(=O)c2ccccc2)c(C)c1	-100	–
CCN1CCC(N(Cc2ccc(F)cc2)C(=O)Nc2ccc(C)c(F)c2)CC1	-100	–
CN(C)c1ccc(-c2nc3ccccn3c2Nc2ccc3c(c2)OCCO3)cc1	-100	–
COc1ccccc1C(=O)Nc1ccc2nc(N3CCC(C)CC3)cc(C)c2c1	-100	–
